Laboratory results published in PubChem BioAssay (NCI).
This is part of a sample that, as a whole, favours compounds with a hit. Of some 83,000 tested, about 20% had one in any assay.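 The endpoint reported here, percent growth, reads 100 for growth as untreated, 0 for no net growth and -100 for all cells dead.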 Active and inactive are the calls of the source. Rule for the calls: active = growth percent below 10; inactive = the rest.

Tests used:
Assay in all cases: NCI-60 one-dose screen, 48 h (100 = growth as untreated, 0 = no growth, -100 = all killed)
[1] = system: DU-145 prostate; conditions: 10 µM unless noted
[2] = system: K-562 leukemia; conditions: 10 µM unless noted
[3] = system: MALME-3M melanoma; conditions: 10 µM unless noted
[4] = system: MDA-MB-231 breast; conditions: 10 µM unless noted
[5] = system: RXF 393 renal; conditions: 10 µM unless noted
[6] = system: SF-268 CNS; conditions: 10 µM unless noted
[7] = system: SF-295 CNS; conditions: 10 µM unless noted
[8] = system: SF-539 CNS; conditions: 10 µM unless noted
[9] = system: UACC-257 melanoma; conditions: 10 µM
[10] = system: M14 melanoma; conditions: 10 µM unless noted
[11] = system: HCT-15 colon; conditions: 10 µM unless noted
[12] = system: HT29 colon; conditions: 10 µM unless noted
[13] = system: SNB-19 CNS; conditions: 10 µM unless noted
[14] = system: U251 CNS; conditions: 10 µM unless noted
[15] = system: PC-3 prostate; conditions: 10 µM unless noted
[16] = system: SK-MEL-5 melanoma; conditions: 10 µM unless noted
[17] = system: UACC-62 melanoma; conditions: 10 µM unless noted
[18] = system: LOX IMVI melanoma; conditions: 10 µM unless noted
[19] = system: SK-MEL-28 melanoma; conditions: 10 µM unless noted

Measured: growth

Nc1ccc(-c2nnc(SCc3ccc(O)c4ncccc34)n2-c2ccccc2)cc1
active: [3] 5.24% | [7] 0.907% | [9] 3.16% | [14] 8.88% | [16] -54.6%
inactive: [1] 24.1% | [2] 15.9% | [4] 17% | [5] 13.5% | [6] 23.3% | [8] 10.5% | [10] 14.9% | [11] 11.3% | [12] 23.8% | [13] 12.4% | [15] 14.1% | [17] 11.9% | [18] 14% | [19] 34%

Cc1nn(-c2ccc(Cl)cc2)c(C)c1N=Nc1ccc2oc(=O)ccc2c1
inactive: [1] 74.5% | [2] 73.5% | [3] 89.5% | [4] 77.5% | [5] 79.4% | [6] 85.1% | [7] 90% | [8] 62.1% | [9] 94.6% | [10] 104% | [11] 81.4% | [12] 94.5% | [13] 97.3% | [14] 82.8% | [15] 80.3% | [16] 84.3% | [17] 80.5% | [18] 69.6% | [19] 82.5%

Nc1c(C(=O)c2ccccc2)sc2nc(-c3cnccn3)cc(-c3cccs3)c12
inactive: [1] 106% | [2] 99.4% | [3] 104% | [4] 92.7% | [5] 108% | [6] 97.8% | [7] 105% | [8] 95.2% | [9] 103% | [10] 97.4% | [11] 106% | [12] 107% | [13] 96.5% | [14] 104% | [15] 100% | [16] 103% | [17] 87.1% | [18] 101% | [19] 106%

Cc1ccc(Nc2ncnc3c2c(C)nn3-c2ccc([N+](=O)[O-])cc2)cc1
inactive: [1] 89.4% | [2] 69.1% | [3] 84.7% | [4] 80.8% | [5] 60.8% | [6] 79.1% | [7] 69.7% | [8] 74.4% | [9] 93.3% | [10] 80.6% | [11] 82.5% | [12] 80.3% | [13] 88.8% | [14] 60.1% | [15] 78.4% | [16] 92.9% | [17] 92.2% | [19] 97.5%

C[C@H]1[C@H](C)CC[C@]2(COC(=O)c3cccnc3)CC[C@]3(C)C(=CC[C@@H]4[C@@]5(C)CCCNC(C)(C)[C@@H]5CC[C@]43C)[C@H]12
inactive: [1] 84.4% | [2] 14.3% | [3] 59.9% | [4] 79.3% | [5] 81.9% | [6] 76.3% | [7] 73.3% | [8] 78.8% | [9] 65.7% | [10] 79.1% | [11] 39.5% | [12] 45.5% | [13] 88.6% | [14] 64.4% | [15] 35.8% | [16] 56.4% | [17] 53.4% | [19] 75%

COc1ccc(OC)c([C@H]2c3[nH]c4ccccc4c3C[C@H]3C(=O)N(CCCCCCC(=O)NO)CC(=O)N23)c1
inactive: [1] 90.1% | [2] 54.2% | [3] 61.6% | [4] 82.3% | [5] 107% | [6] 104% | [7] 94.7% | [8] 78.5% | [9] 67.2% | [10] 83.3% | [11] 99.5% | [12] 87.6% | [13] 86.9% | [14] 81.1% | [15] 77.9% | [16] 86.8% | [17] 53.1% | [18] 15% | [19] 75.2%

CN(C)C(=O)c1ccccc1-n1cnc2ccccc2c1=O
inactive: [1] 105% | [2] 108% | [3] 103% | [4] 100% | [5] 107% | [6] 94.6% | [7] 103% | [8] 95.5% | [9] 98.5% | [10] 101% | [11] 97.5% | [12] 103% | [13] 95.2% | [14] 99.3% | [15] 97.2% | [16] 101% | [17] 96.9% | [19] 103%

COc1ccc(N2CCN(C(=O)CSc3ccc(-c4nc5cc(C)c(C)cc5[nH]4)cn3)CC2)cc1
inactive: [1] 93.1% | [2] 35.3% | [3] 69.9% | [4] 85.6% | [5] 93.6% | [6] 99.3% | [7] 50.2% | [8] 84% | [9] 52.1% | [10] 53.9% | [11] 52.8% | [12] 85.7% | [13] 87.5% | [14] 95.9% | [15] 56.4% | [17] 45.3% | [18] 56.8% | [19] 74.4%
active: [16] 3.13%
